Only some compounds are listed: those with a hit (about 3.5% of all), similar ones and a draw of the others.
Autofluor counter: compound fluorescence in toxin protease inhibitor counterscreen; compound autofluorescence counterscreen, microsphere flow cytometry; hits give high values; fluorescence intensity (no concentration beside the values); hit rate 3.1% among 360,000; AID 624483; in the data active = fluorescence intensity above about 16000; inconclusive = no clear call, values can overlap the other calls
BoNT A protease: BoNT A light chain protease inhibition; inhibition, % at 10 µM; hit rate 0.17% among 360,000; AID 588499; multiplex microsphere protease substrate cleavage, flow cytometry; also: plate controls were buffer without enzyme for full effect and enzyme alone for no effect
Anthrax LF inh2: inhibitors of Bacillus anthracis lethal factor protease; inhibition, % at 10 µM; P15917; multiplex microsphere protease cleavage assay, LF; hit rate 0.12% among 360,000; also: plate controls were buffer without enzyme for full effect and enzyme alone for no effect
Target sequence (P15917 whole entry, looked up): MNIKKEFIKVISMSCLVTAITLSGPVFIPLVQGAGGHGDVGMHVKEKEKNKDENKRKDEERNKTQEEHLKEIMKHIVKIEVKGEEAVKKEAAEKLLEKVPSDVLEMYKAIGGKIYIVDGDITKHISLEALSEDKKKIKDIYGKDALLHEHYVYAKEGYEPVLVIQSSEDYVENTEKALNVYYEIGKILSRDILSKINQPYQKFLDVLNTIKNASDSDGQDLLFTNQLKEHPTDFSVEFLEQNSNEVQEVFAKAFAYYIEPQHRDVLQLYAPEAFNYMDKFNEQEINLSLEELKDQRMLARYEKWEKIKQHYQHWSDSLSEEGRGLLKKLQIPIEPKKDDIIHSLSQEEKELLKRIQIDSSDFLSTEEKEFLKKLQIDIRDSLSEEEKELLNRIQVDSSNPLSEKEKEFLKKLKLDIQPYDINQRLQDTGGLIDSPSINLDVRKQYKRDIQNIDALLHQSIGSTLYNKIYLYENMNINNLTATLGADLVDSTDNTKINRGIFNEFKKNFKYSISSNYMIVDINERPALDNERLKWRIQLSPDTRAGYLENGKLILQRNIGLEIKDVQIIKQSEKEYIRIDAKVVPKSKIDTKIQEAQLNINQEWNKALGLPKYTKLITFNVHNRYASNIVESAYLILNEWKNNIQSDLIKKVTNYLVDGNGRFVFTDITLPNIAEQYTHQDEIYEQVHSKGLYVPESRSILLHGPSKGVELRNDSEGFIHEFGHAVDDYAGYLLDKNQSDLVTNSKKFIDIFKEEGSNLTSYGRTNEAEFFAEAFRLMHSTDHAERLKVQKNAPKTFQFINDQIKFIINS
BoNT F protease: BoNT F light chain protease inhibition; Multiplex microsphere protease cleavage assay, flow cytometry; inhibition, % at 10 µM; hit rate 0.22% among 360,000; AID 588497; in the data active = inhibition above about 35%, passing the limit was not always enough; inconclusive = no clear call, values can overlap the other calls; also: plate controls were buffer without enzyme for full effect and enzyme alone for no effect
BJeLR lethal: kills HRASV12-expressing BJeLR cells; BJeLR (HRASV12) viability, CellTiter-Glo ATP luminescence, 48 h; inhibition, % (test concentration not listed); hit rate 0.17% among 300,000; AID 1554; in the data active = inhibition above about 50%; inconclusive = no clear call, values can overlap the other calls
Active calls of the source: *. Rule as the data show it, unless noted: active = inhibition above about 30%; inconclusive = no clear call, values can overlap the other calls; inactive = below that.

How did Cc1cc(O)cc2c1C1CCC3(C)C(O)CCC3C1C=C2 (stereo unspecified) do in these assays?
Autofluor counter: 3131; BoNT A protease: 0; Anthrax LF inh2: 3; BoNT F protease: 3

How did CCOc1ccc(N/C=C/C(=O)c2ccc(C)cc2)c([N+](=O)[O-])c1 do in these assays?
Autofluor counter: 2449; BoNT A protease: 0; Anthrax LF inh2: 1; BoNT F protease: 2; BJeLR lethal: -4

How did CCOC(=O)c1cc(CC)sc1NC(=O)C1CC(=O)NN1Cc1ccccc1 (stereo unspecified) do in these assays?
Autofluor counter: 2989; BoNT A protease: -1; Anthrax LF inh2: -1; BoNT F protease: -8; BJeLR lethal: 6

What do the screens show for `CCc1nc2c(OCCOc3ccc(F)cc3)cccn2c1N(C)C(=O)CC(C)C`?
Autofluor counter: 2883; BoNT A protease: 0; Anthrax LF inh2: -9; BoNT F protease: -5

What do the screens show for `O=C(CCC(=O)NC1CCCCCC1)Nc1nnc(C(F)(F)F)s1`?
Autofluor counter: 21138*; BoNT A protease: inconclusive; Anthrax LF inh2: -6; BoNT F protease: 6; BJeLR lethal: 5

How did Cc1ccccc1Cn1c(=O)n(CCCC(=O)NCc2ccco2)c(=O)c2sccc21 do in these assays?
Autofluor counter: 3128; BoNT A protease: 0; Anthrax LF inh2: -1; BoNT F protease: 2; BJeLR lethal: 3

How did Cc1ccc(-c2nnn(CC(=O)N(CC3CCCO3)C(C(=O)NCC3CCCO3)c3ccc(F)cc3)n2)o1 (stereo unspecified) do in these assays?
Autofluor counter: 3529; BoNT A protease: 0; Anthrax LF inh2: 2; BoNT F protease: -10; BJeLR lethal: -1

What do the screens show for `CCOc1ccc(S(=O)(=O)n2cc(-c3ccc(F)cc3)c(N)n2)cc1`?
Autofluor counter: 23064*; BoNT A protease: 2; Anthrax LF inh2: 1; BoNT F protease: 0; BJeLR lethal: 11

What do the screens show for `O=C(O)c1cccc(NS(=O)(=O)/C=C/c2ccccc2)c1`?
Autofluor counter: 19766*; BoNT A protease: 2; Anthrax LF inh2: -6; BoNT F protease: 0; BJeLR lethal: -11

Results for CCOC(=O)Nc1ccc(Oc2ccccc2)cc1 ?
Autofluor counter: 24151*; BoNT A protease: -3; Anthrax LF inh2: -2; BoNT F protease: -4; BJeLR lethal: -6

How did COc1cc(C2(c3ccc(O)c(OC)c3)C(=O)N(C)c3ccc(C)cc32)ccc1O do in these assays?
Autofluor counter: 4092; BoNT A protease: 0; Anthrax LF inh2: -8; BoNT F protease: 0; BJeLR lethal: -4

Results for CC1(C(=O)NS(=O)(=O)Cc2ccccc2)CCN1C(=O)C1(c2ccc(Cl)cc2)CCC1 (stereo unspecified) ?
Autofluor counter: 3453; BoNT A protease: 0; Anthrax LF inh2: 0; BoNT F protease: 2

Results for CN(C)CCC(=O)c1cccc(Br)c1 ?
Autofluor counter: 2522; BoNT A protease: 0; Anthrax LF inh2: -2; BoNT F protease: 0; BJeLR lethal: -6

What do the screens show for `Cc1c(C(=O)NC2CCCc3ccccc32)cccc1[N+](=O)[O-]` (stereo unspecified)?
Autofluor counter: 4397; BoNT A protease: -1; Anthrax LF inh2: 2; BoNT F protease: -2; BJeLR lethal: -7

How did Cc1c(NC(=O)COC(=O)c2cccc(F)c2)c(=O)n(-c2ccccc2)n1C do in these assays?
Autofluor counter: 2846; BoNT A protease: 0; Anthrax LF inh2: -6; BoNT F protease: 0

What do the screens show for `O=C(c1ccc(Cl)s1)N1CCc2ccccc21`?
Autofluor counter: 20271*; BoNT A protease: -2; Anthrax LF inh2: 1; BoNT F protease: -4; BJeLR lethal: -3

What do the screens show for `CN1CCc2c(c3c(n2C)CCN(C)C3c2ccc(F)cc2)C1c1ccc(F)cc1` (stereo unspecified)?
Autofluor counter: 8152; BoNT A protease: 0; Anthrax LF inh2: -2; BoNT F protease: -1; BJeLR lethal: -2

What do the screens show for `Cc1scc(C(=O)NCc2ccco2)c1-c1ccccc1`?
Autofluor counter: 20412*; BoNT A protease: 5; Anthrax LF inh2: -3; BoNT F protease: 4; BJeLR lethal: -3

What do the screens show for `O=C(CN(Cc1ccco1)S(=O)(=O)c1cccs1)Nc1ccccc1C(F)(F)F`?
Autofluor counter: 4621; BoNT A protease: 1; Anthrax LF inh2: 2; BoNT F protease: 6; BJeLR lethal: -7

Results for COc1ccc(-n2c(SC)nc(O)c(Cc3ccccc3)c2=O)cc1 ?
Autofluor counter: 22787*; BoNT A protease: inconclusive; Anthrax LF inh2: 0; BoNT F protease: -2; BJeLR lethal: 6

Results for CCc1ccc(C(=O)N2CCCC2)s1 ?
Autofluor counter: 16597*; BoNT A protease: inconclusive; Anthrax LF inh2: -1; BoNT F protease: -3; BJeLR lethal: -1

Results for Cc1ccc(NC(=O)N(C2CCCCC2)C(C)c2cccnc2)cc1C (stereo unspecified) ?
Autofluor counter: 5584; BoNT A protease: 0; Anthrax LF inh2: -6; BoNT F protease: 1; BJeLR lethal: -12

Results for Cc1ccc2c(c1)c(/C=C/c1cc[n+](C)cc1)c(C)n2C ?
Autofluor counter: 20045*; BoNT A protease: -24; Anthrax LF inh2: -4; BoNT F protease: -19; BJeLR lethal: 11

What do the screens show for `COc1cc(Br)cc(CN2CCN(C/C=C/c3ccccc3)CC2)c1O`?
Autofluor counter: 11697; BoNT A protease: -2; Anthrax LF inh2: -6; BoNT F protease: -12; BJeLR lethal: -9

How did Cc1cc(NCCCN2CCOCC2)n2ncc(-c3ccc(Cl)cc3)c2n1 do in these assays?
Autofluor counter: 23672*; BoNT A protease: inconclusive; Anthrax LF inh2: -1; BoNT F protease: -4; BJeLR lethal: 2

What do the screens show for `Cc1oc(=O)c(NC(=O)c2cccc(Cl)c2)cc1C(=O)c1ccccc1`?
Autofluor counter: 21979*; BoNT A protease: inconclusive; Anthrax LF inh2: 0; BoNT F protease: 1; BJeLR lethal: -2

Results for O=C(O)CCNS(=O)(=O)c1ccc(Oc2ccccc2Cl)cc1 ?
Autofluor counter: 17172*; BoNT A protease: -2; Anthrax LF inh2: -3; BoNT F protease: -2; BJeLR lethal: -9

Results for C=CCC[C@H](CCCCC)OC(=O)/C=C/[C@@H](O)[C@H](O)C[C@H](O)CC=C ?
Autofluor counter: 6261; BoNT A protease: 0; Anthrax LF inh2: -2; BoNT F protease: -8

What do the screens show for `COc1cc2[nH]c(=S)n(Cc3ccc(C)cc3)c(=O)c2cc1OC`?
Autofluor counter: 3886; BoNT A protease: 0; Anthrax LF inh2: 5; BoNT F protease: -5; BJeLR lethal: 2

Results for N#CCc1c(C#N)c(N)nc(N2CCN(Cc3ccc4c(c3)OCO4)CC2)c1C#N ?
Autofluor counter: 19575*; BoNT A protease: 4; Anthrax LF inh2: 0; BoNT F protease: 1

What do the screens show for `CCN(CC)c1ccc(C=Nc2ccc(C)cc2C)c(O)c1`?
Autofluor counter: 4378; BoNT A protease: 37*; Anthrax LF inh2: 23; BoNT F protease: 7; BJeLR lethal: 5

What do the screens show for `Cc1ccc(CNC(=O)c2cccc(-n3cnnn3)c2)cc1`?
Autofluor counter: 23751*; BoNT A protease: 0; Anthrax LF inh2: 0; BoNT F protease: 0; BJeLR lethal: -3
